± gives the standard deviation of the averaged measurements. In all, about 1,600 compounds were measured (“normalized growth (OD600, IQM-normalized) in LPM”: median about 1, lowest 2% from about 0.014 on). The list comes from a sample in which the lowest values are over-represented; it also holds similar structures and randomly drawn compounds.

This assay deals with Salmonella enterica serovar Typhimurium SL1344. Description: normalized growth (OD600, IQM-normalized) in LPM (fraction of plate interquartile mean); higher = more bacterial growth (less inhibition). The following applies: LPM pH 5.8; 10 µM; 16 h.
Regarding `CC(=O)OCC(=O)[C@@]1(O)CC[C@H]2[C@@H]3CCC4=CC(=O)CC[C@]4(C)[C@@]3(F)[C@@H](O)C[C@@]21C`, the normalized growth is 1.09 ± 0.11. As for `O=C([O-])[C@H]1/C(=C/CO)O[C@@H]2CC(=O)N21.[Li+]`, the figure is 1.12 ± 0.076; as for `CN(N=O)C(=O)N[C@H]1C(O)O[C@H](CO)[C@@H](O)[C@@H]1O` (mixture of isomers), 0.929 ± 0.021.

For the compound `CS(=O)(=O)c1ccc(C2=C(c3ccccc3)C(=O)OC2)cc1`, the normalized growth is 1.07 ± 0.11. As for `CC(=O)OCC[N+](C)(C)C`, the figure is 1.05 ± 0.023; as for `CO/N=C(\C(=O)N[C@@H]1C(=O)N2C(C(=O)O)=C(COC(C)=O)CS[C@H]12)c1csc(N)n1`, 0.0479 ± 0.0089.

`CCN(CC)CCNC(=O)COc1ccc(OC)cc1` displayed a normalized growth of 0.869 ± 0.0096. `Cc1oc(=O)oc1CN1CCN(c2cc3c(cc2F)c(=O)c(C(=O)O)c2n3C(C)S2)CC1` (centres undefined) yielded a normalized growth of 0.00846 ± 7.6e-05. As for `Oc1ccc(OCc2ccccc2)cc1`, the normalized growth came out at 0.91 ± 0.11. As for `Nc1[nH]cnc2ncnc1-2`, the figure is 0.993 ± 0.02; as for `CN(C)[C@@H]1C(O)=C(C(=O)NCN2CCCC2)C(=O)[C@@]2(O)C(O)=C3C(=O)c4c(O)cccc4[C@@](C)(O)[C@H]3C[C@@H]12`, 0.854 ± 0.027; as for `C#C[C@]1(OC(C)=O)CC[C@H]2[C@@H]3CCC4=CC(=O)CC[C@@H]4[C@H]3CC[C@@]21C`, 1.14 ± 0.03. As for `O=C1c2c(O)cccc2C([C@@H]2O[C@H](CO)[C@@H](O)[C@H](O)[C@H]2O)c2cc(CO)cc(O)c21` (some centres undefined), the figure is 1 ± 0.043; as for `CC[N+](C)(CC)CCOC(=O)C(O)(c1ccccc1)C1CCCCC1` (centres undefined), 1.1 ± 0.03; as for `C[C@@H](O)CN(CCN(C[C@@H](C)O)C[C@@H](C)O)C[C@@H](C)O`, 1.17 ± 0.054. `CN(C)[C@@H]1C(O)=C(C(N)=O)C(=O)[C@@]2(O)C(O)=C3C(=O)c4c(O)cccc4[C@@](C)(O)[C@H]3[C@H](O)[C@@H]12` came in with a normalized growth of 0.0138 ± 0.00025. As for `C[N+]1(C)[C@@H]2CC[C@H]1C[C@@H](OC(=O)C(O)c1ccccc1)C2` (some centres undefined), the figure is 0.976 ± 0.081; as for `CCN(CC)C(=O)c1cccnc1`, 1.14 ± 0.095. As for `OC[C@@H](O)[C@@H](O)CO`, the figure is 0.975 ± 0.05; as for `O=C(O)C1=C(CSc2nnnn2CS(=O)(=O)O)CS[C@@H]2[C@H](NC(=O)[C@H](O)c3ccccc3)C(=O)N12`, 1.01 ± 0.024; as for `C=CC[C@@H]1/C=C(\C)C[C@H](C)C[C@H](OC)[C@H]2O[C@@](O)(C(=O)C(=O)N3CCCC[C@H]3C(=O)O[C@H](/C(C)=C/[C@@H]3CC[C@@H](O)[C@H](OC)C3)[C@H](C)[C@@H](O)CC1=O)[C@H](C)C[C@@H]2OC`, 0.857 ± 0.044. As for `CC(=O)N(CC(O)CO)c1c(I)c(C(=O)NCCO)c(I)c(C(=O)NCC(O)CO)c1I` (centres undefined), the figure is 1.05 ± 0.036. On to `COc1ccc2cc1Oc1ccc(cc1)C[C@H]1c3c(cc4c(c3Oc3cc5c(cc3OC)CCN(C)[C@@H]5C2)OCO4)CCN1C`, for which the normalized growth came out at 0.938 ± 0.024. Consider `CC(C)CCCC(C)N` (centres undefined), for which the normalized growth came out at 1.05 ± 0.09. The compound `O=C(O)CCNC(=O)c1ccc(/N=N/c2ccc(O)c(C(=O)O)c2)cc1` had a normalized growth of 1 ± 0.051. As for `CCc1cn([C@H]2C[C@H](O)[C@@H](CO)O2)c(=O)[nH]c1=O`, the figure is 0.664 ± 0.046; as for `C=C(C)[C@H]1CC=C(C)CC1`, 0.978 ± 0.024; as for `Cl.N=C(N)NCCC[C@H](N)C(=O)O`, 1 ± 0.042. As for `COc1cccc2c1C(=O)c1c(O)c3c(c(O)c1C2=O)C[C@@](O)(C(C)=O)C[C@@H]3O[C@H]1C[C@H](N)[C@H](O)[C@H](C)O1`, the figure is 0.946 ± 0.016; as for `CC(=O)Oc1cccc(C)c1` [meta-CRESYL ACETATE], 0.995 ± 0.048; as for `C#CC1(O)CC[C@H]2[C@@H]3CCC4=CC(=O)CC[C@@H]4[C@H]3CC[C@@]21CC` (some centres undefined), 0.941 ± 0.024. As for `Nc1ncnc(Nc2ccc(Cl)cc2)n1`, the figure is 0.999 ± 0.071. Consider `CCOC(=O)OC(C)OC1=C(C(=O)Nc2ccccn2)N(C)S(=O)(=O)c2ccccc21` (centres undefined), for which the normalized growth was 1.04 ± 0.05. As for `CN(C)CCN(Cc1ccccc1)c1ccccn1`, the figure is 0.906 ± 0.035; as for `CC1(C)[C@H]2CC[C@]1(CS(=O)(=O)O)C(=O)C2=Cc1ccc(C=C2C(=O)[C@@]3(CS(=O)(=O)O)CC[C@@H]2C3(C)C)cc1`, 0.989 ± 0.073. As for `C#C[C@]1(O)CC[C@H]2[C@@H]3CCc4cc(OC5CCCC5)ccc4[C@H]3CC[C@@]21C`, the figure is 0.954 ± 0.1; as for `CC(=O)Nc1ccc(S(=O)(=O)c2ccc(NC(C)=O)cc2)cc1`, 0.889 ± 0.067.

Take `CCC[C@@H]1C[C@@H](C(=O)N[C@@H]([C@H]2O[C@H](SC)[C@H](O)[C@@H](O)[C@H]2O)[C@@H](C)O)N(C)C1`: the normalized growth worked out at 1.096 ± 0.0085. Regarding `N[C@@H](Cc1ccc(O)cc1)C(=O)O`, the normalized growth was 0.979 ± 0.02. As for `CN(C)[C@@H]1C(O)=C(C(N)=O)C(=O)[C@@]2(O)C(O)=C3C(=O)c4c(O)ccc(Cl)c4[C@@](C)(O)[C@H]3C[C@@H]12`, the normalized growth came out at 0.0113 ± 0.00051. `O=C(O)c1cn(C2CC2)c2cc(N3CCNCC3)c(F)cc2c1=O` came in with a normalized growth of 0.0145 ± 0.0063.

`CNCC[C@H](Oc1cccc2ccccc12)c1cccs1` returned a normalized growth of 1.05 ± 0.046.

On to `CCn1cc(C(=O)O)c(=O)c2cc(F)c(N3CCNCC3)nc21`, for which the normalized growth is 0.0514 ± 0.033. As for `CCCCC(CC)COC(=O)C(C#N)=C(c1ccccc1)c1ccccc1` (centres undefined), the figure is 0.82 ± 0.0086; as for `CCn1cc(C(=O)O)c(=O)c2cc(F)c(N3CCN(C)CC3)cc21`, 0.0116 ± 0.00051; as for `CN1CCN(c2cc3c(cc2F)c(=O)c(C(=O)O)cn3-c2ccc(F)cc2)CC1`, 0.0108 ± 0.00018. As for `CN(C)c1cc(NC(=O)CNC(C)(C)C)c(O)c2c1C[C@H]1C[C@H]3[C@H](N(C)C)C(O)=C(C(N)=O)C(=O)[C@@]3(O)C(O)=C1C2=O`, the figure is 0.962 ± 0.053.

`COc1c(N2C[C@@H]3CCCN[C@@H]3C2)c(F)cc2c(=O)c(C(=O)O)cn(C3CC3)c12` had a normalized growth of 0.0131 ± 0.0045. As for `CO/N=C1\CN(c2nc3c(cc2F)c(=O)c(C(=O)O)cn3C2CC2)CC1CN` (centres undefined), the figure is 0.0206 ± 0.00035.

Source of the values: the supplement of paper PMC6331611.
